# HTT ATP protect: cytoprotection in Huntington HTT-Q103 PC12 cell model. AID 1471. Potency, µM (top dose mostly 56.4 µM), without a hit: cytoprotection (ATP increase), actives largely listed as activators. 230,000 compounds, 0.14% hits. PC12 HTT-Q103 induced, cytoprotection, ATP luminescence, 40 h; note: % of control where 0% means no effect; nearly all actives have a fitted effect of over 45% in size
#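 Cells were plated at 1500 per well in phenol red-free DMEM with 5% equine and 5% calf serum. Tebufenozide (100 nM final) and compounds were added, then ATPlite reagent, and luminescence was read.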
# L3MBTL1 block: L3MBTL1 (human) inhibition; Q9Y468; AlphaScreen L3MBTL1–H3K9me1 peptide binding; Potency, µM (doses to about 57.1 µM), inactives show at the highest dose activity, negative = inhibition, usual class: inhibitors; 230,000 compounds, 0.66% hits; AID 485360; note: % is set by controls: 0 for no effect and ±100 for the full control effect; nearly all actives have a fitted effect of over 60% in size
#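 AlphaScreen assay: L3MBTL1 (50 nM final) was preincubated 30 min at room temperature with biotinylated H3(1-15)K9me1 peptide (75 nM final), then 30 min with library compounds; streptavidin donor and nickel chelate acceptor beads (10 ug/mL final) added, 30 min dark.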
# KDM4E inh: blocks human JMJD2E demethylase activity; JMJD2E catalytic domain, FDH-coupled NADH fluorescence (FDH is formaldehyde dehydrogenase); Potency, µM (series often up to 57.1 µM), for inactives: at the highest dose activity change, negative = inhibition, actives largely listed as inhibitors; 230,000 compounds, 1.6% hits; B2RXH2; active = well fitted inhibition curve with a large enough effect, not every such curve was filed as active; inconclusive = small, poorly fitted or top-dose-only effect, or another doubt; inactive = no such curve, though single readings can be large or run the other way;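 note: 0% = wells with enzyme and -100% = buffer wells without enzyme; nearly all actives have a fitted effect of over 50% in size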
# Target sequence (B2RXH2 1-337 limits assumed): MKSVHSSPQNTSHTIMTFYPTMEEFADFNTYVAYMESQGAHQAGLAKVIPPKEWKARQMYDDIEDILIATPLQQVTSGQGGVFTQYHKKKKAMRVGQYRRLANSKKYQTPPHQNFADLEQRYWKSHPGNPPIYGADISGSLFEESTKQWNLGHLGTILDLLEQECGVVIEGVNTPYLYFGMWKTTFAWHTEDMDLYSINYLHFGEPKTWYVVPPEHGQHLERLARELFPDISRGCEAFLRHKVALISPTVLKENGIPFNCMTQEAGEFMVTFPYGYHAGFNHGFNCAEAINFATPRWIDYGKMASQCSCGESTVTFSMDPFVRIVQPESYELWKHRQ
# HttQ103 aggreg: mutant huntingtin aggregation inhibition. PC12 HttQ103-GFP aggregates, Acumen cytometry, 40 h. Potency, µM (series often up to 46.1 µM), without a hit: at the top dose activity change, negative = inhibition, hits mostly inhibitors. 220,000 compounds, 1.1% hits; note: % is set by controls: 0 for no effect and ±100 for the full control effect; nearly all actives have a fitted effect of over 60% in size
#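 PC12/HTTQ103-GFP, ecdysone-inducible; teb 100 nM; cpd qHTS titration; GFP aggregates read on laser cytometer, Ex 488/Em 500-530 nm.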
# * hit, by the source's call; ? = inconclusive; . = no result shown; [ ] = another dose, or the depositor's remark. This is a sample that favours compounds with a hit; in the whole collection about 1.8% have one here. Unless noted, calls come from the whole dose curve; as a rule, active = well fitted curve in the direction sought with a large enough effect; inconclusive = small, poorly fitted or top-dose-only effect, or another doubt; inactive = no such curve, though single readings can be large; an effect the other way counts as inactive or inconclusive. Potency is the fitted concentration of half-maximal effect.
SMILES,HTT ATP protect,L3MBTL1 block,KDM4E inh,HttQ103 aggreg
COC(=O)/C=C/C(=O)Nc1ccc(O)c(Cl)c1,.,-11.3%,-4.1%,0.4%
COC1=C(OC)C(=O)c2ccccc2C1=O,-14.3%[1.9 µM],.,11.2µM*,.
C=CCC(C)(O)/C=C/c1ccccc1 (stereo not drawn),6.5%,.,-4.8%,.
CCSc1ccc2cc(OC)ccc2[n+]1CC,-50.3%,.,?,8.91µM*
C=C[C@]1(C)C=C2CC[C@H]3[C@@](C)(CCC[C@@]3(C)C(=O)O)[C@@H]2CC1,.,-2.1%,.,.
CNC1=C(N(C(C)=O)c2ccc(Br)cc2)C(=O)c2ccccc2C1=O,.,-9.6%,?,11.2µM*
CCC[C@@H]1C[C@@]1(CCC)C(NP(=O)(c1ccccc1)c1ccccc1)c1ccc(Cl)cc1 (stereo partly drawn),-234.1%,.,25.1µM*,.
O=C(N/N=C/c1cccc(F)c1)c1c(O)c2ccccc2[nH]c1=O,-1.0%[10 µM],0.3%,6.5%,?
CCOc1cc(N2CCOCC2)c(OCC)cc1NC(=O)CN1CCCC1,21.8%[10 µM],-9.7%,25.1µM*,-13.8%
CCOC(=O)N=Nc1c2ccccc2c2nc3no[nH]c3nc12,-183.0%,?,4.5%,1.26µM*
COC(=O)C/C=C\[C@H](C)[C@@H](OC)c1ccccc1Br,-6.7%[10 µM],.,.,.
CCCCSc1nnc(-c2ccc(C)cc2)c2ccccc12,.,27.0%,-1.9%,11.2µM*
O=C(NCCCN1CCOCC1)C(=O)N/N=C/c1ccccc1O,-5.8%[10 µM],?,11.2µM*,-12.8%[9.22 µM]
O=C1CC[C@H](C(=O)N[C@@H]2C[C@H]2c2ccccc2)N1,18.7%,.,.,22.9%
N#Cc1c(-c2ccco2)nc(SCc2ccc(F)cc2)[nH]c1=O,-12.6%,-16.2%,-3.5%,-28.4%
O=c1ccc2ccc(O)c(O)c2o1,?,.,7.08µM*,.
CCc1cc(=O)oc2cc(OCc3nn[nH]n3)ccc12,-19.3%[0.074 µM],2.2%,20µM*,16.5%
CCc1ccccc1NC(=S)N(Cc1ccco1)C(C)c1cccs1 (stereo not drawn),-29.8%,.,6.3%,3.98µM*
Cc1cc(C)n(-c2nc(C)nc(N)n2)n1,7.1%,-0.4%[11.4 µM],2.4%,0.794µM*
CC(=O)O[C@@H]1CC(C)=C2[C@H]1[C@H](C)CC[C@H]2/C=C(\C)C(=O)O,0.1%,.,.,.
CC#C[C@@]1(O)CC[C@@H]2[C@@H]3CCC4=CC(=O)CCC4=C3[C@@H](c3ccc(N(C)C)cc3)C[C@]21C,-20.3%[1.9 µM],.,.,.
COc1ccc(C(=O)N2CCC[C@@]3(CCN(Cc4ccccc4OC)C3)C2)cc1,14.3%,.,.,.
O=C(CCN1C(=O)COc2ccccc21)NCCCN1CCN(c2ccccc2F)CC1,-34.4%,-5.3%,-2.7%,3.16µM*
CC(=O)N1CCC[C@@]2(CCN(Cc3cc(C(F)(F)F)cc(C(F)(F)F)c3)C2)C1,1.1%,.,.,.
Cc1ccccc1N(CC(=O)N/N=C/c1cc(C)n(-c2ccccc2C)c1C)S(C)(=O)=O,-5.6%,.,?,17.8µM*
SMILES,HTT ATP protect,L3MBTL1 block,KDM4E inh,HttQ103 aggreg
C/C(=N\NC(=O)c1ccccc1)c1nc2ccccc2n1C,.,2.7%,-24.7%,11.2µM*
FC(F)(F)c1nc(=S)c2ccccc2[nH]1,11.5%,.,10µM*,-20.7%
Cc1ccc(-n2c(C)cc(/C=N/NC(=O)CC3(C)OCCO3)c2C)c(C)c1,-3.9%[10 µM],-1.1%,-29.4%,-1.9%
CCOC(=O)N/N=C1/C[C@@H](O)[C@@H](O)[C@@H]2[C@@H]3C(=O)N(C4CCCCC4)C(=O)[C@H]3CC[C@@H]12,-9.3%[10 µM],.,.,.
O=c1cc(-c2ccc(O)c(O)c2)oc2cc(O)c(C3OC(CO)C(O)C(O)C3O)c(O)c12 (stereo not drawn),-3.1%[10 µM],15.8µM*,14.1µM*,-0.9%[9.22 µM]
COC(=O)NC1C=CCCC1C(C)=O (stereo not drawn),-4.6%,.,6.1%,.
CC1=NN(c2ccc(C)cc2)C(=O)/C1=C/c1ccc(-c2cc([N+](=O)[O-])ccc2O)o1,.,31.6µM*,.,.
COCOc1cc(OC)ccc1C(=O)/C=C\c1ccc2c(c1)OCO2,18.5%[10 µM],.,.,.
CCOC(=O)c1c(-c2cccs2)csc1NC(=O)CNCCN1CCOCC1,2.2%,-12.2%,22.4µM*,-1.1%
CCCn1nc2cc(C(=O)NCC34CC5CC(CC(C5)C3)C4)ccc2c1OCC,-29.4%,32.0%,?,31.6µM*
COc1cccc(/C=N/Nc2nc3ccccc3n3cnnc23)c1O,-42.2%[10 µM],-17.7%,28.2µM*,8.91µM*
C[C@@H](C(=O)Nc1ccc2ccccc2c1)[C@H]1C[C@]1(C)[C@H](NC(=O)c1ccccc1)c1ccccc1,-92.2%,.,-12.8%,.
CC(C)N1CCc2c(sc(NC(=O)c3cc4cc([N+](=O)[O-])ccc4s3)c2C(N)=O)C1,-35.0%,-21.0%,-2.7%,6.9%[9.22 µM]
CCOc1cc(CNc2ccc(O)cc2)cc(Br)c1OCc1ccccc1F,6.7%[10 µM],15.8µM*,?,13.1%
COc1cc(C=Nc2cccc(C)c2)c(O)c([N+](=O)[O-])c1,11.7%[10 µM],-14.9%,-5.3%,-3.8%
Cc1ccc(C(=O)NC2(O)C(=O)c3ccccc3C2=O)cc1C,-3.3%[10 µM],.,14.1µM*,-17.3%[9.22 µM]
CC(C)Cc1nc2ccccc2[nH]1,15.0%[10 µM],6.7%,-0.8%,-0.9%[9.22 µM]
Cc1cc(C)n(-c2nc(N(c3ccccc3)c3ccccc3)nc(-n3nc(C)cc3C)n2)n1,-15.2%[10 µM],3.98µM*,-1.3%,-26.5%
CCn1c(-c2ccc(N(C)C)cc2)nc2ccccc21,-96.9%,-8.5%,?,10µM*
CC(=O)Nc1ccc(Oc2cnc3ccccc3n2)cc1,23.0%,-0.1%,9.7%,11.2µM*
CC(C)OC(=O)[C@@H]1CC[C@H](C)[C@@H](CCC[C@@H]2C[C@@H](O)C[C@H](CC#N)O2)O1,.,.,-4.2%,.
Cc1nnc(NC(=O)CSc2nnnn2Cc2ccccc2)s1,?,-18.5%[11.4 µM],-0.6%,0.355µM*
Cc1cccc(NC(=S)N/N=C/c2cccc(O)c2)c1C,-25.9%[10 µM],-5.6%,7.4%,-22.6%[9.22 µM]
Cc1ccccc1NC(=S)N/N=C/c1ccc(O)cc1O,.,31.6µM*,14.1µM*,6.3%[9.22 µM]
CCc1ccc(-n2c(C)cc(/C=N/NC(=O)OC)c2C)cc1,-2.1%[10 µM],-4.2%,10µM*,-20.2%
SMILES,HTT ATP protect,L3MBTL1 block,KDM4E inh,HttQ103 aggreg
O=C(C(Sc1ccccc1)c1ccc(Br)cc1)N1CCOCC1 (stereo not drawn),13.7%[1.9 µM],13.6%,1.5%,9.4%
CC1CCN(S(=O)(=O)c2ccc3c(c2)C(=NO)c2cc(S(=O)(=O)N4CCC(C)CC4)ccc2-3)CC1,-92.5%,3.8%,?,3.16µM*
CNc1cc(C(F)(F)F)nc(-c2ccccn2)n1,-16.4%[10 µM],-7.0%,?,-7.3%
C[n+]1c2n(c3ccccc31)N=C(c1ccccc1)CS2,-48.7%,-0.3%,-5.0%,10µM*
CC(=O)c1cc2c(cc1NS(=O)(=O)c1ccccc1)OCO2,-16.5%,.,4.9%,7.6%[9.22 µM]
O=C(CN1CCCCC1)N1CCCc2c1c(=O)oc1ccc(OCc3ccccc3)cc21,3.16µM*,-18.3%,?,?
Cc1ccc(-c2cc(C(=O)NCCCN3CCOCC3)no2)cc1,-31.8%,-1.1%,-15.1%,3.16µM*
CC(=O)c1c(C)n(-c2ccc(Br)cc2)c2ccc(O)cc12,.,-1.8%,.,.
CCCCCCc1cc2cc(C(=O)Nc3ccccc3)c(=O)oc2cc1O,-39.0%[10 µM],6.3%,?,2.24µM*
COc1ccc(N(CC(=O)N/N=C(\C)CCc2ccccc2)S(=O)(=O)c2ccc(C)cc2)cc1,3.55µM*,.,-2.1%,10.9%[9.22 µM]
C(=N\Nc1nc(Nc2ccccc2)nc(Nc2ccccc2)n1)/c1ccncc1,.,-15.0%,-16.1%,.
COC(=O)N1CCC[C@@]2(CCN(c3ccccn3)C2)C1,-47.5%,.,.,.
CCOc1ccc(C(=O)c2ccc(O)c(O)c2O)cc1,.,.,14.1µM*,.
COc1cc([N+](=O)[O-])cc(/C=N/NC(=O)c2ccc(NC(=O)c3ccc(C)cc3)cc2)c1O,-75.3%,-1.6%,6.2%,?
Nc1nc(C(=O)N2CCOCC2)nn1S(=O)(=O)c1ccc(Cl)cc1,-2.2%,3.0%[11.4 µM],-7.7%,-20.1%
COc1ccc(CCCO[C@@H](Cn2ccnc2)c2ccc(OC)cc2)cc1,-10.6%,.,-2.2%,.

# Source: PubChem BioAssay (National Center for Advancing Translational Sciences (NCATS))
